The source of these data is PubChem BioAssay (NCI).

Where “and” joins values, the source holds several entries; their conditions need not be identical. Equal entries are not always repeated. The panel holds about 83,000 compounds, 20% with a hit somewhere; the sample as a whole holds those more often.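 Growth was measured after 48 h exposure to one concentration of compound in 96-well plates. Values under 10 count as active.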 Calls of active or inactive are those of the source.

The subject of the assay is HL-60(TB) leukemia. The assay is described as follows: NCI-60 one-dose screen, 48 h (100 = growth as untreated, 0 = no growth, -100 = all killed). The following applies: 10 µM unless noted.
For `Fc1cc2c(cc1Cl)N(c1ncnc3ccc(-c4cnc5[nH]ncc5c4)cc13)CC2`, the growth is 66.5% (inactive). Next, `O=C(O)CC(Cl)C(Cl)CC(=O)O` (centres undefined): 99.5% (inactive); `Cc1cc2c(O)c(-c3cccc(Cl)c3)c3sc(=O)oc3c2cc1C`: 23.2% (inactive); `COc1ccc(OC)c(C(=O)/C=C/c2cc3c(c(OC)c2OC)OCO3)c1`: 48.6% (inactive). Next, `CC(C)CCNC(=O)Cn1cccc(NC(=O)OCc2ccccc2)c1=O`: 103% (inactive); `COc1cccc(-c2nn(-c3ccccc3)cc2-c2ccnc(NCCNC(=O)Nc3ccc(Cl)c(Cl)c3)c2)c1`: 0.89% (active); `Cc1nnc(NS(=O)(=O)c2ccc(N=Nc3ccc(N)nc3N)cc2)s1`: 98.4% (inactive) and 98.2% (inactive). `Fc1ccc(Nc2nc3nonc3nc2Nc2ccc(I)cc2)cc1`: the growth is -46.3% (active). Take `CCOc1ccc2nc3cc(N)ccc3c(N)c2c1`: the growth is 117% (inactive) and 86.7% (inactive).

Regarding `CC(=O)C1=C(O)C=C2Oc3c(C(=O)/C=C/c4c(Cl)cccc4Cl)c(O)c(C)c(O)c3[C@]2(C)C1=O`, the growth was -39.3% (active). The result for `CCN1C(=S)N(c2ccccc2)C2NC(=S)N(/N=C/C=C/c3ccccc3OC)C21` (centres undefined) reads -52.9% (active); that for `Cc1cc2nc3ccc(=[N+](C)C)cc-3sc2cc1N`, -50.3% (active) and -34.8% (active); that for `COc1ccc(/C=C/C(=O)c2ccc(OC)c(OC)c2)cc1O`, 81.5% (inactive). As to `O=C(O)c1ccc[n+](CC(=O)N2CCN(c3cc4c(cc3F)c(=O)c(C(=O)O)cn4C3CC3)CC2)c1`, the growth was 97.6% (inactive). Next, `COC(=O)c1ccc(=O)c2nc3/c(=C/O)c(O)cc(=O)c3[nH]c12`: 0.308% (active); `ON=C1CCCCCCCC1`: 61.9% (inactive) and 105% (inactive). The result for `COc1ccc(/C=C/C(=O)Nc2ncnc3nc[nH]c23)cc1` reads 78.8% (inactive). The result for `CCCCN(CCCC)CCCO` reads 95.5% (inactive); that for `CCN(CC)CCCN1C(=O)c2c(c(C)c3c(oc4cc(O)ccc43)c2C)C1=O`, -47.9% (active); that for `O=C(CCCCCCSc1nc(-c2ccc(Cl)cc2)cc(-c2ccc(Cl)cc2)n1)NO`, 9.99% (active). With `COc1ccc(C(=O)N2NC(=O)/C(=C/c3ccc(Br)cc3)N=C2c2ccccc2)cc1`, the growth was 4.51% (active).

For the compound `CCN1C(=O)/C(=c2\sc3n(c2=O)C2C(NN=3)N(CC)C(=S)N2CC)c2ccccc21` (centres undefined), the growth is 87.4% (inactive).

In the case of `C=COC(=O)CCOCC(CC)CCCC` (centres undefined), the growth is 91.8% (inactive). Next, `CC(NNC(=S)N1CCCCCC1)c1ccc2ccccc2n1` (centres undefined): 28.8% (inactive). Take `NCCSC(c1ccccc1)(c1ccccc1)c1ccccc1`: the growth was -17.3% (active).

For `CN(C)CCCC1(c2ccc(F)cc2)OCc2cc(-c3cncc4ccccc34)ccc21` (centres undefined), the growth was 10.7% (inactive). Take `CN(CCc1ccccn1)c1ccccc1`: the growth was 34.4% (inactive).

In the case of `C#COc1cccc(Nc2ncnc3ncc(NC(=O)CCl)cc23)c1`, the growth is -1.51% [6.25 µM] (active). In the case of `CN(C)C(C)(C)CC(C)(C)C`, the growth was 71.8% (inactive).

With `Nc1cc2c(cc1N)-c1ccccc1C2`, the growth was 7.76% (active) and 64.3% (inactive). Next, `CC(C)(C)c1cnc(CSc2cnc(NC(=O)C3CCNCC3)s2)o1`: -40.4% (active). Next, `Cn1ccc(Cc2cnc(N)s2)n1`: 94.2% (inactive); `Cc1ccc(C(C(N)=O)C(C(N)=O)c2ccccc2)cc1` (centres undefined): 84.7% (inactive); `O=C(Nc1cccc2[nH]c(C(F)(F)F)nc12)c1cc(Cl)ccc1Cl`: 36.4% (inactive). Take `Nc1cc(-c2nc3sccn3c2-c2ccnc(NCCCNS(=O)(=O)c3ccc(F)cc3)n2)ccc1F`: the growth is 63.6% (inactive). For the compound `O=C(c1ccccc1)c1ccc(Oc2ccc([N+](=O)[O-])cc2[N+](=O)[O-])cc1`, the growth is 43.6% (inactive). Regarding `ClCCn1cnc2c(SCc3ccccc3Cl)ncnc21`, the growth was 8.38% (active). The result for `O=C(CN1CCN(c2cc3c(cc2F)c(=O)c(C(=O)N/N=C/c2ccccc2O)cn3C2CC2)CC1)N/N=C\c1ccccc1O` reads 1.69% (active).

Consider `Nc1ncnc2c1ccn2-c1cccc(NC(=O)c2cccc(C(F)(F)F)c2)c1`, for which the growth is 104% (inactive).
